From the supplement of paper PMC12282887
± gives the standard deviation of the averaged measurements.

Legend:
Assay in all cases: promoter activity interaction Z-score (Lux/OD deviation from empty-vector control); higher = stronger promoter induction by the compound
[1] = test system: E. coli BW25113 acrABp lux reporter
How it was run: (§1)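 Every compound was given at four 1:2 dilutions, in biological duplicates, to E. coli BW25113 carrying low-copy luxCDABE promoter reporters in wild-type or single-gene deletion backgrounds. Growth in 40 µl LB Lennox in 384-well plates at 37°C was followed by OD600 and luminescence readings every 30 min for 12 h, integrated over 0–8 h for wild type and 1–9 h for deletion strains, with wells below 10% of the median growth value excluded. Scores are Z-transformed residuals of growth-normalised luminescence fitted against a control.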

[2] = test system: E. coli BW25113 micFp lux reporter
How it was run: as §1

[3] = test system: E. coli BW25113 ompFp lux reporter
How it was run: as §1

[4] = test system: E. coli BW25113 robp lux reporter
How it was run: as §1

[5] = test system: E. coli BW25113 soxSp lux reporter
How it was run: as §1

[6] = test system: E. coli BW25113 tolCp lux reporter
How it was run: as §1

[7] = 1.9 µg/ml, genetic background: wild type
[8] = 1.9 µg/ml, genetic background: ΔmarA
[9] = 1.9 µg/ml, genetic background: Δrob
[10] = 1.9 µg/ml, genetic background: ΔsoxS
[11] = 3.7 µg/ml, genetic background: wild type
[12] = 3.7 µg/ml, genetic background: ΔmarA
[13] = 3.7 µg/ml, genetic background: Δrob
[14] = 3.7 µg/ml, genetic background: ΔsoxS
[15] = 7.4 µg/ml, genetic background: wild type
[16] = 7.4 µg/ml, genetic background: ΔmarA
[17] = 7.4 µg/ml, genetic background: Δrob
[18] = 7.4 µg/ml, genetic background: ΔsoxS

CCCCCCCCCCCCC[N+](C)(C)Cc1ccccc1 [Benzalkonium]
promoter activity interaction Z-score [1, 7]: -0.513 ± 0.068 | promoter activity interaction Z-score [1, 8]: -0.237 ± 0.34 | promoter activity interaction Z-score [1, 9]: -0.388 ± 0.4 | promoter activity interaction Z-score [1, 10]: 0.294 ± 0.89 | promoter activity interaction Z-score [1, 11]: -0.16 ± 0.06 | promoter activity interaction Z-score [1, 12]: -0.795 ± 0.15 | promoter activity interaction Z-score [1, 13]: -0.554 ± 0.18 | promoter activity interaction Z-score [1, 14]: 0.231 ± 0.94 | promoter activity interaction Z-score [1, 15]: -0.426 ± 0.23 | promoter activity interaction Z-score [1, 16]: -0.878 ± 0.33 | promoter activity interaction Z-score [1, 17]: -0.727 ± 0.24 | promoter activity interaction Z-score [1, 18]: 0.0433 ± 0.71 | promoter activity interaction Z-score [2, 7]: -0.76 ± 0.023 | promoter activity interaction Z-score [2, 8]: 0.0652 ± 0.0013 | promoter activity interaction Z-score [2, 9]: 0.0861 ± 0.12 | promoter activity interaction Z-score [2, 10]: 0.559 ± 0.1 | promoter activity interaction Z-score [2, 11]: -0.0239 ± 0.31 | promoter activity interaction Z-score [2, 12]: 0.0187 ± 0.025 | promoter activity interaction Z-score [2, 13]: -0.0547 ± 0.088 | promoter activity interaction Z-score [2, 14]: 0.312 ± 0.19 | promoter activity interaction Z-score [2, 15]: -0.0221 ± 0.06 | promoter activity interaction Z-score [2, 16]: 0.112 ± 0.063 | promoter activity interaction Z-score [2, 17]: -0.178 ± 0.013 | promoter activity interaction Z-score [2, 18]: 0.584 ± 0.26 | promoter activity interaction Z-score [3, 7]: -0.908 ± 0.23 | promoter activity interaction Z-score [3, 8]: -0.356 ± 0.42 | promoter activity interaction Z-score [3, 9]: -1.25 ± 0.58 | promoter activity interaction Z-score [3, 10]: -0.386 ± 0.51 | promoter activity interaction Z-score [3, 11]: -0.513 ± 0.059 | promoter activity interaction Z-score [3, 12]: -0.652 ± 0.036 | promoter activity interaction Z-score [3, 13]: -1.38 ± 0.51 | promoter activity interaction Z-score [3, 14]: -0.498 ± 0.53 | promoter activity interaction Z-score [3, 15]: -0.731 ± 0.65 | promoter activity interaction Z-score [3, 16]: -1.05 ± 0.44 | promoter activity interaction Z-score [3, 17]: -1.75 ± 0.21 | promoter activity interaction Z-score [3, 18]: -0.339 ± 0.55 | promoter activity interaction Z-score [4, 7]: -1.53 ± 0.13 | promoter activity interaction Z-score [4, 8]: -0.233 ± 0.25 | promoter activity interaction Z-score [4, 9]: -0.222 ± 1.1 | promoter activity interaction Z-score [4, 10]: -0.27 ± 0.21 | promoter activity interaction Z-score [4, 11]: -0.668 ± 0.089 | promoter activity interaction Z-score [4, 12]: -0.453 ± 0.016 | promoter activity interaction Z-score [4, 13]: -0.648 ± 0.67 | promoter activity interaction Z-score [4, 14]: -0.627 ± 0.58 | promoter activity interaction Z-score [4, 15]: -0.364 ± 0.19 | promoter activity interaction Z-score [4, 16]: -0.432 ± 0.13 | promoter activity interaction Z-score [4, 17]: -0.777 ± 0.35 | promoter activity interaction Z-score [4, 18]: -0.0429 ± 0.032 | promoter activity interaction Z-score [5, 7]: -0.311 ± 0.12 | promoter activity interaction Z-score [5, 8]: 0.435 ± 0.12 | promoter activity interaction Z-score [5, 9]: 0.153 ± 0.081 | promoter activity interaction Z-score [5, 10]: 0.8 ± 0.97 | promoter activity interaction Z-score [5, 11]: -0.00893 ± 0.087 | promoter activity interaction Z-score [5, 12]: 0.517 ± 0.017 | promoter activity interaction Z-score [5, 13]: -0.0801 ± 0.15 | promoter activity interaction Z-score [5, 14]: 0.388 ± 0.66 | promoter activity interaction Z-score [5, 15]: -0.156 ± 0.16 | promoter activity interaction Z-score [5, 16]: 0.256 ± 0.12 | promoter activity interaction Z-score [5, 17]: -0.261 ± 0.034 | promoter activity interaction Z-score [5, 18]: 0.23 ± 0.41 | promoter activity interaction Z-score [6, 7]: -0.208 ± 0.53 | promoter activity interaction Z-score [6, 8]: 1.08 ± 0.12 | promoter activity interaction Z-score [6, 9]: 1.06 ± 0.98 | promoter activity interaction Z-score [6, 10]: 0.966 ± 0.54 | promoter activity interaction Z-score [6, 11]: -0.106 ± 0.92 | promoter activity interaction Z-score [6, 12]: 1.89 ± 1.1 | promoter activity interaction Z-score [6, 13]: -0.289 ± 0.39 | promoter activity interaction Z-score [6, 14]: 0.246 ± 0.11 | promoter activity interaction Z-score [6, 15]: 0.0455 ± 1.8 | promoter activity interaction Z-score [6, 16]: 0.506 ± 0.55 | promoter activity interaction Z-score [6, 17]: -0.0996 ± 0.22 | promoter activity interaction Z-score [6, 18]: 1.32 ± 2 | promoter activity interaction Z-score ([6]; 14.9 µg/ml, genetic background: ΔsoxS): 1.08 ± 0.5
